Assay results published in the supplement of paper PMC10849652.
The full data set covers some 7,900 targets. This sample favours those with a hit. About 0.6% of all pairs of compound and target were hits. A number with no mark means an inactive call.

Assays:
Experiment in all cases: log2 fold change, soluble protein after heating vs DMSO (PISA); higher = thermal stabilisation; K562 cells, 10 uM, 30 min; active = over 0.2 and 3.5 SD of the protein, either way, in both replicates (recomputed)
[1] = compound: CS(=O)(=O)c1ccc(-c2cnc(N)c(C(=O)Nc3ccccc3)n2)cc1
Procedure, shortened: (§1)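 Values are thermal stability changes relative to control samples and are taken from duplicates. They are stated as log2 fold changes. Before quantification by TMTpro 16plex LC-MS/MS with equalised channel sums, K562 cells at 2×10^6 cells/mL were treated with 10 μM compound for 30 min, heated in aliquots for 3 min across 48°C-58°C, pooled, extracted in PBS with 0.5% NP-40 at 4°C, and centrifuged at 21,000xg for 90 min to give the soluble supernatant.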

crizotinib = compound: C[C@@H](Oc1cc(-c2cnn(C3CCNCC3)c2)cnc1N)c1c(Cl)ccc(F)c1Cl [crizotinib]
Procedure, shortened: as §1

[2] = compound: C[C@@H]1COCCN1C2=NC(=NC(=C2)C3(CC3)S(=O)(=O)C)C4=C5C=CNC5=CC=C4
Procedure, shortened: as §1

[3] = compound: C[C@H](C1=CC=C(C=C1)C(=O)NC2=C3C=CNC3=NC=C2)N
Procedure, shortened: as §1

duvelisib = compound: C[C@H](Nc1ncnc2nc[nH]c12)c1cc2cccc(Cl)c2c(=O)n1-c1ccccc1 [duvelisib]
Procedure, shortened: as §1

gandotinib = compound: Cc1cc(Nc2cc(CN3CCOCC3)c3nc(C)c(Cc4ccc(Cl)cc4F)n3n2)n[nH]1 [gandotinib]
Procedure, shortened: as §1

tozasertib = compound: Cc1cc(Nc2cc(N3CCN(C)CC3)nc(Sc3ccc(NC(=O)C4CC4)cc3)n2)n[nH]1 [tozasertib]
Procedure, shortened: as §1

[4] = compound: Cc1cc(SCc2sc(-c3ccc(C(F)(F)F)cc3)nc2C)ccc1OCC(=O)O
Procedure, shortened: as §1

doramapimod = compound: Cc1ccc(-n2nc(C(C)(C)C)cc2NC(=O)Nc2ccc(OCCN3CCOCC3)c3ccccc23)cc1 [doramapimod]
Procedure, shortened: as §1

ispinesib = compound: Cc1ccc(C(=O)N(CCCN)[C@@H](c2nc3cc(Cl)ccc3c(=O)n2Cc2ccccc2)C(C)C)cc1 [ispinesib]
Procedure, shortened: as §1

bafetinib = compound: Cc1ccc(NC(=O)c2ccc(CN3CC[C@H](N(C)C)C3)c(C(F)(F)F)c2)cc1Nc1nccc(-c2cncnc2)n1 [bafetinib]
Procedure, shortened: as §1

[5] = compound: Cc1cccc(CC(=O)N2CCc3c2ccc(-c2cn(C)c4ncnc(N)c24)c3F)n1
Procedure, shortened: as §1

nilotinib = compound: Cc1cn(-c2cc(NC(=O)c3ccc(C)c(Nc4nccc(-c5cccnc5)n4)c3)cc(C(F)(F)F)c2)cn1 [nilotinib]
Procedure, shortened: as §1

[6] = compound: Cc1nc(Nc2n[nH]c3c2CN(C(=O)N[C@H](CN(C)C)c2ccccc2)C3(C)C)c2sccc2n1
Procedure, shortened: as §1

dasatinib = compound: Cc1nc(Nc2ncc(C(=O)Nc3c(C)cccc3Cl)s2)cc(N2CCN(CCO)CC2)n1 [dasatinib]
Procedure, shortened: as §1

[7] = compound: Cc1ncc(-c2ccnc(Nc3ccc(S(C)(=O)=O)cc3)n2)n1C(C)C
Procedure, shortened: as §1

[8] = compound: Cn1cc(-c2ccc3c(c2)CCN3C(=O)Cc2cccc(C(F)(F)F)c2)c2c(N)ncnc21
Procedure, shortened: as §1

[9] = compound: Cn1cc(-c2ccc3nnc(C(F)(F)c4ccc5ncccc5c4)n3n2)cn1
Procedure, shortened: as §1

tipifarnib = compound: Cn1cncc1[C@@](N)(c1ccc(Cl)cc1)c1ccc2c(c1)c(-c1cccc(Cl)c1)cc(=O)n2C [tipifarnib]
Procedure, shortened: as §1

mubritinib = compound: FC(F)(F)c1ccc(/C=C/c2nc(COc3ccc(CCCCn4ccnn4)cc3)co2)cc1 [mubritinib]
Procedure, shortened: as §1

UniProt Q8WUX2, sequence (Q8WUX2 whole entry, looked up): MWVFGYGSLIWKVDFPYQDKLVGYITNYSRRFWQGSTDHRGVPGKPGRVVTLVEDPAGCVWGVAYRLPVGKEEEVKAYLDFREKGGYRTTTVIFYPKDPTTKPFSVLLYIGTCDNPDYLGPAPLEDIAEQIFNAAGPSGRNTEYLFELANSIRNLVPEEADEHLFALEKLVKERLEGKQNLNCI
UniProt Q5RI15, sequence (Q5RI15 whole entry, looked up): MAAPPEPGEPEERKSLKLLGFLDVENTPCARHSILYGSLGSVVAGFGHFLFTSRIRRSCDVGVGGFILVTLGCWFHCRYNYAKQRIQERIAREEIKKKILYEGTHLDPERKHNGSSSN
UniProt Q14839, sequence (Q14839 whole entry, looked up): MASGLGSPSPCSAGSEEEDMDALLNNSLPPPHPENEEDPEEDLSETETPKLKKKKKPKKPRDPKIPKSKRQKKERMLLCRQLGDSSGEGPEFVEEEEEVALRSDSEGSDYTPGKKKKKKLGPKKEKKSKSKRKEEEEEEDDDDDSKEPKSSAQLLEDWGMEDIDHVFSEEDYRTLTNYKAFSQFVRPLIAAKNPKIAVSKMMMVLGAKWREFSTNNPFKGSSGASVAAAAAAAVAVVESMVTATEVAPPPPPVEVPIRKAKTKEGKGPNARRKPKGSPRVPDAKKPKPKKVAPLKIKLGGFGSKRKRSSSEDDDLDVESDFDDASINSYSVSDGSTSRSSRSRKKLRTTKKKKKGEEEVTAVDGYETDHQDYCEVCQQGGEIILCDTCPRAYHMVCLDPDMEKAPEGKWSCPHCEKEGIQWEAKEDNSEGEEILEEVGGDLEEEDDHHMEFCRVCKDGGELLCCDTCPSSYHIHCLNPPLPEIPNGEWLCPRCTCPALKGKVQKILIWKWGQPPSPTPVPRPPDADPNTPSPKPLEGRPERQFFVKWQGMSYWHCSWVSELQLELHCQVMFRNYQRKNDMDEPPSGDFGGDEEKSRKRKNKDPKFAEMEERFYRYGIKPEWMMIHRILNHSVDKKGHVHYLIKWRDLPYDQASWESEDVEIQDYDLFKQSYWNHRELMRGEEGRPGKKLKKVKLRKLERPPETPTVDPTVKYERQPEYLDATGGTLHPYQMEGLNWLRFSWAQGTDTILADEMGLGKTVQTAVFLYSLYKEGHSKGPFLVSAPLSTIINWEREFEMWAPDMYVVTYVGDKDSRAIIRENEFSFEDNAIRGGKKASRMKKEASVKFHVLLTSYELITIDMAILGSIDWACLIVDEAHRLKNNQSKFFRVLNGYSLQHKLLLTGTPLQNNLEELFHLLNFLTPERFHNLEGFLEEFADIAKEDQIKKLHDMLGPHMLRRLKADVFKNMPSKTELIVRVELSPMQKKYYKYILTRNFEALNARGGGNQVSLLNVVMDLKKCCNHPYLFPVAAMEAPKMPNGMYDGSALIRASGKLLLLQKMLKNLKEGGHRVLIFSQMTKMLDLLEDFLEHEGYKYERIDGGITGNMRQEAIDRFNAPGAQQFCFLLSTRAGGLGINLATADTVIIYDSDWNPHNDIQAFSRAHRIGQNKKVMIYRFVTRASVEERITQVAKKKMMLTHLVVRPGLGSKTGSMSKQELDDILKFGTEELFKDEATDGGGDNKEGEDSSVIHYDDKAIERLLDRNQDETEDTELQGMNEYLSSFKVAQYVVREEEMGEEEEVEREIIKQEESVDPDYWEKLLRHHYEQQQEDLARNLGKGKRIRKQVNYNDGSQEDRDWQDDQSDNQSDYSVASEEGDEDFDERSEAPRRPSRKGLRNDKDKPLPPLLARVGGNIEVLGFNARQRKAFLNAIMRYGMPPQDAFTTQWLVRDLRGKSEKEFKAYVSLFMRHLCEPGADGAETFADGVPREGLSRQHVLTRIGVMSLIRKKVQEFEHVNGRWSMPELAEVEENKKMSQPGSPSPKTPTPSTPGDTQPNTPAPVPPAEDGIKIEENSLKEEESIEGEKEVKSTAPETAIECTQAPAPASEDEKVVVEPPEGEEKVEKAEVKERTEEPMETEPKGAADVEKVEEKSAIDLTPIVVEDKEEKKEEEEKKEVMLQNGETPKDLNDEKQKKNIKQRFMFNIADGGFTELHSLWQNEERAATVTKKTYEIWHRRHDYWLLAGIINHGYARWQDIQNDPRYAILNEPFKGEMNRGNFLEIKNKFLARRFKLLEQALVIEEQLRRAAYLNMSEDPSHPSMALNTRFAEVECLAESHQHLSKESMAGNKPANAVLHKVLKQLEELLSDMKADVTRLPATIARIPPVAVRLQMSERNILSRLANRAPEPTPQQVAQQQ
UniProt Q99439, sequence (Q99439 whole entry, looked up): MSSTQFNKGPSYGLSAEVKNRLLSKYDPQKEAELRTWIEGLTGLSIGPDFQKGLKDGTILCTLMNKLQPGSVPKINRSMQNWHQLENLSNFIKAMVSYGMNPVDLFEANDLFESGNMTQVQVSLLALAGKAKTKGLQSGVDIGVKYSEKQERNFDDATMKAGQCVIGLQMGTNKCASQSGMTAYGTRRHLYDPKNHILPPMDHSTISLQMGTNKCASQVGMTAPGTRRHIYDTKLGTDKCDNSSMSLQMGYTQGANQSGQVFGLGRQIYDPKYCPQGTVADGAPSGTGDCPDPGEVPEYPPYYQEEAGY
UniProt Q9Y5P4, sequence (Q9Y5P4 whole entry, looked up): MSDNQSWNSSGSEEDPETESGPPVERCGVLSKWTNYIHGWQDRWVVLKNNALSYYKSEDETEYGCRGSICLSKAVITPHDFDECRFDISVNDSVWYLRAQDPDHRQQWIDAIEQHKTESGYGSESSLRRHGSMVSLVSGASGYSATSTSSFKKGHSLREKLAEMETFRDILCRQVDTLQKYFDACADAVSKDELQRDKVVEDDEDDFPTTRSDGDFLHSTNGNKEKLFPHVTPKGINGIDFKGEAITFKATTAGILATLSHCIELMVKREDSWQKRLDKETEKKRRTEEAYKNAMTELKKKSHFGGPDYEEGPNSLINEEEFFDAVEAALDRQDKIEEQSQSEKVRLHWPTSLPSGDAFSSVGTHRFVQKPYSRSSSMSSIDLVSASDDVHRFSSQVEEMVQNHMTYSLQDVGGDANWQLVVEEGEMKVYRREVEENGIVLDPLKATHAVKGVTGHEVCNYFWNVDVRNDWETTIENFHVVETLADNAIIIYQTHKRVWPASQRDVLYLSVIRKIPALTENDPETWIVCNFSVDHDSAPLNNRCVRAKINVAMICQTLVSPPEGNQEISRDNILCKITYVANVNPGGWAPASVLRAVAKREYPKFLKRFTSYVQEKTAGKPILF
UniProt Q9Y3X0, sequence (Q9Y3X0 whole entry, looked up): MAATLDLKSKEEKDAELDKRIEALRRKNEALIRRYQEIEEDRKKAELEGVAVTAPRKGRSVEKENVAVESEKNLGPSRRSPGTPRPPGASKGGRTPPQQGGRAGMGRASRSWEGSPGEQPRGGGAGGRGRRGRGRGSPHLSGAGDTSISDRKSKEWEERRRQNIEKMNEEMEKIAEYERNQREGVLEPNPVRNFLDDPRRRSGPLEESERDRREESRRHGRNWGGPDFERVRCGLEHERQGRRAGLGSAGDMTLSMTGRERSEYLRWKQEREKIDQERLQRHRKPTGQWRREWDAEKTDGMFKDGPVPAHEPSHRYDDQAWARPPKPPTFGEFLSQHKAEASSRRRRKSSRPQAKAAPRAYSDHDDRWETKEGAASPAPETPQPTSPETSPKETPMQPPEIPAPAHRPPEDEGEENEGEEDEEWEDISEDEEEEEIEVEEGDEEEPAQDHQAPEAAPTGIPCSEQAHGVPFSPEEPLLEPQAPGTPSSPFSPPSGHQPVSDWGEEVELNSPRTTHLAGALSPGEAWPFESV
UniProt Q8N1G2, sequence (Q8N1G2 whole entry, looked up): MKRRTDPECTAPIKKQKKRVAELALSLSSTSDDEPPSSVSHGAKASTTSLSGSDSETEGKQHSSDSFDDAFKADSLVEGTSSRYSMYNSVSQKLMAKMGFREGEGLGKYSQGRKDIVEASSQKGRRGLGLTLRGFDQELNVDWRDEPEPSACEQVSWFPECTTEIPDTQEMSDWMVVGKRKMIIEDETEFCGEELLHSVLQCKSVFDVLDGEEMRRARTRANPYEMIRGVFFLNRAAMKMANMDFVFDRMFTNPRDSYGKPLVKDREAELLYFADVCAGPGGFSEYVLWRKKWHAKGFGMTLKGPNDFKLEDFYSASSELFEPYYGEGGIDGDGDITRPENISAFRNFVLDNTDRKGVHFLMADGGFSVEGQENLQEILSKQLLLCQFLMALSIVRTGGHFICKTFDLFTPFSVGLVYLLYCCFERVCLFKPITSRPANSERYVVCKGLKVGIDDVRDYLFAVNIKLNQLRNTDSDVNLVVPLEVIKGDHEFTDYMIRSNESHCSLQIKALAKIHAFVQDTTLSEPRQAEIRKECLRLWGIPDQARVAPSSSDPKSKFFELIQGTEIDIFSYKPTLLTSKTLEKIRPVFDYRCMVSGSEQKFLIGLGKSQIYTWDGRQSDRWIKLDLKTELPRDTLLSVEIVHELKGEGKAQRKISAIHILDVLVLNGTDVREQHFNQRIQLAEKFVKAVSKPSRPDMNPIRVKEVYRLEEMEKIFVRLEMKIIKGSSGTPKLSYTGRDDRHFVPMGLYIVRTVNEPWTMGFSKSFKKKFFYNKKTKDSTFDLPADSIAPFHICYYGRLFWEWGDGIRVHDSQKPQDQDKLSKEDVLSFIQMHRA
UniProt Q92851, sequence (Q92851 whole entry, looked up): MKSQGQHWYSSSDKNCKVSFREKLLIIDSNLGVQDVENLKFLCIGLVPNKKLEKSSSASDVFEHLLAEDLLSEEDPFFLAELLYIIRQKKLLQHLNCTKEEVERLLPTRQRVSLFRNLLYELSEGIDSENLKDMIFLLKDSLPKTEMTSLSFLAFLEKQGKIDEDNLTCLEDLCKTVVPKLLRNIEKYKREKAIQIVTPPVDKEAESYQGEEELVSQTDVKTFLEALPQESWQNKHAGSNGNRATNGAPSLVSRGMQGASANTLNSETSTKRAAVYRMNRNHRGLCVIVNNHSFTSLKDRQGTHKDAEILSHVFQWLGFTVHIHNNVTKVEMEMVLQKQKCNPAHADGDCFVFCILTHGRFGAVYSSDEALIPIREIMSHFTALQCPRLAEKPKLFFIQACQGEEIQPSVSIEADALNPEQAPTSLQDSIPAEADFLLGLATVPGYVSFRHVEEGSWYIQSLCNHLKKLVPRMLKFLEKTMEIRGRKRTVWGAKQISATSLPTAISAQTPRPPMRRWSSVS

Target | log2 fold change [1] | log2 fold change (crizotinib) | log2 fold change [2] | log2 fold change [3] | log2 fold change (duvelisib) | log2 fold change (gandotinib) | log2 fold change (tozasertib) | log2 fold change [4] | log2 fold change (doramapimod) | log2 fold change (ispinesib) | log2 fold change (bafetinib) | log2 fold change [5] | log2 fold change (nilotinib) | log2 fold change [6] | log2 fold change (dasatinib) | log2 fold change [7] | log2 fold change [8] | log2 fold change [9] | log2 fold change (tipifarnib) | log2 fold change (mubritinib)
CETN2 (UniProt P41208) | 0.011 | 0.103 | 0.066 | 0.003 | -0.003 | 0.041 | -0.01 | -0.135 | 0.017 | 0.084 | -0.029 | -0.131 | 0.071 | -0.055 | 0.081 | -0.001 | -0.013 | 0.03 | 0.216 | 0.036
CMTR1 (UniProt Q8N1G2) | 0.02 | 0.014 | 0.011 | 0.059 | 0.05 | 0.025 | 0.002 | 0.029 | -0.036 | -0.002 | -0.054 | 0 | -0.059 | -0.01 | -0.059 | 0.035 | -0.033 | 0.044 | -0.03 | 0.029
CTBS (UniProt Q01459) | -0.05 | -0.166 | -0.078 | 0.04 | 0.017 | -0.078 | 0.069 | -0.018 | 0.009 | -0.092 | -0.483 (active) | -0.069 | 0.016 | -0.007 | -0.006 | -0.077 | -0.093 | 0.162 | 0.091 | 0.025
CHAMP1 (UniProt Q96JM3) | 0.02 | -0.154 | 0.074 | -0.071 | -0.076 | -0.046 | 0.045 | -0.049 | -0.003 | -0.185 | -0.134 | 0.049 | 0 | -0.132 | -0.092 | -0.123 | 0.026 | 0.067 | 0.014 | 0.056
CHD4 isoform 2 (UniProt Q14839) | -0.02 | -0.08 | 0.098 | 0.057 | -0.021 | -0.009 | 0.233 | 0.186 | 0.014 | -0.05 | 0.068 | -0.018 | -0.143 | -0.267 | -0.059 | -0.137 | -0.063 | -0.002 | -0.083 | -0.06
CNOT1 (UniProt A5YKK6) | 0.006 | -0.087 | -0.034 | 0.033 | 0.013 | -0.043 | 0.045 | 0.076 | -0.025 | -0.038 | 0.009 | 0.033 | -0.066 | -0.058 | -0.106 | -0.014 | 0.023 | -0.035 | -0.061 | 0.052
CNN2 (UniProt Q99439) | -0.003 | -0.058 | 0.058 | -0.005 | -0.017 | -0.088 | 0.092 | 0.012 | 0.007 | -0.059 | -0.001 | 0.052 | -0.075 | -0.074 | -0.14 | 0.006 | 0.011 | 0.044 | -0.16 | 0.051
CCAR2 isoform 2 (UniProt Q8N163) | -0.037 | 0.024 | 0.046 | 0.011 | -0.001 | -0.093 | 0.103 | 0.169 | -0.009 | -0.063 | 0.007 | 0.01 | -0.053 | -0.023 | -0.176 | -0.157 | -0.009 | 0.042 | 0.011 | 0.031
CSNK1D (UniProt P48730) | 0.12 | -0.103 | -0.246 | 0.055 | -0.039 | 0.054 | -0.028 | 0.069 | 0.109 | -0.116 | 0.1 | 0.064 | -0.025 | 0.073 | 0.119 | 0.241 | -0.083 | -0.042 | 0.051 | -0.148
CERT isoform 3 (UniProt Q9Y5P4) | 0.015 | 0.102 | 0.079 | -0.327 (active) | 0.067 | 0.209 | 0.068 | -0.047 | 0.192 | 0.109 | 0.032 | -0.08 | 0.193 | -0.397 (active) | 0.019 | -0.11 | 0.109 | 0.021 | 0.111 | 0.117
CHAC2 (UniProt Q8WUX2) | 0.026 | 0.048 | 0.021 | -0.071 | 0.04 | -0.014 | 0.059 | 0.008 | -0.021 | 0.071 | -0.052 | -0.003 | 0.078 | -0.153 | 0.012 | 0.012 | -0.004 | -0.006 | -0.037 | 0.045
CLCN7 (UniProt P51798) | -0.037 | -0.814 (active) | 0.018 | -0.091 | -0.089 | -0.193 | -0.031 | 0.028 | -0.008 | -0.952 (active) | -0.24 | 0.083 | -0.035 | -0.012 | -0.091 | -0.111 | 0.011 | 0.049 | 0.038 | -0.02
CCDC9 (UniProt Q9Y3X0) | -0.046 | 0.016 | -0.063 | 0.105 | -0.04 | 0.194 | -0.083 | -0.012 | -0.008 | -0.215 | -0.011 | -0.032 | 0.002 | 0.117 | 0.072 | 0.028 | -0.046 | -0.05 | -0.004 | -0.038
CASP10 isoform 4 (UniProt Q92851) | 0.006 | -0.102 | 0.015 | -0.137 | -0.08 | -0.128 | 0.177 | 0.201 | 0.028 | -0.075 | 0.001 | -0.394 | -0.087 | -0.103 | -0.301 | 0.037 | -0.044 | 0.063 | 0.119 | 0.084
COX20 isoform 2 (UniProt Q5RI15) | -0.043 | 0.063 | -0.098 | 0.01 | -0.017 | -0.385 | 0.022 | -0.001 | -0.001 | -0.017 | -0.072 | -0.241 | 0.017 | 0.012 | 0.049 | 0.009 | -0.044 | 0.023 | -0.069 | -0.092
